# Hits are enriched below; roughly 2.4% of the tested compounds scored in any of these assays.
# TLR9-MyD88 block: inhibitors of human TLR9-MyD88 binding; CHO BLA complementation TLR9-MyD88, CCF4 FRET ratio; 340,000 tested, 0.21% active; inhibition, % at 4.98 µM; AID 504734;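 active means inhibition above the mean over all tested compounds plus 3 SD, cut at about 21% in these data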
# ANO1 activ: mouse TMEM16A channel activation, primary screen | Q8BHY3 | HEK293 TMEM16A/YFP-H148Q/I152L, iodide quench fluorescence; stronger effect = lower value | B-score at 10 µM | 340,000 tested, 0.3% active;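 active means fluorescence-ratio B-score plate-corrected deviation score at least 3 library SD below zero, with starting fluorescence score within 5 deviations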;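 further: channel opened by trigger with iodide after compound preincubation; score built on the fluorescence ratio of max minus min over baseline; more negative score means more quench and so TMEM16A activation or potentiation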
# Target sequence (Q8BHY3 whole entry, looked up): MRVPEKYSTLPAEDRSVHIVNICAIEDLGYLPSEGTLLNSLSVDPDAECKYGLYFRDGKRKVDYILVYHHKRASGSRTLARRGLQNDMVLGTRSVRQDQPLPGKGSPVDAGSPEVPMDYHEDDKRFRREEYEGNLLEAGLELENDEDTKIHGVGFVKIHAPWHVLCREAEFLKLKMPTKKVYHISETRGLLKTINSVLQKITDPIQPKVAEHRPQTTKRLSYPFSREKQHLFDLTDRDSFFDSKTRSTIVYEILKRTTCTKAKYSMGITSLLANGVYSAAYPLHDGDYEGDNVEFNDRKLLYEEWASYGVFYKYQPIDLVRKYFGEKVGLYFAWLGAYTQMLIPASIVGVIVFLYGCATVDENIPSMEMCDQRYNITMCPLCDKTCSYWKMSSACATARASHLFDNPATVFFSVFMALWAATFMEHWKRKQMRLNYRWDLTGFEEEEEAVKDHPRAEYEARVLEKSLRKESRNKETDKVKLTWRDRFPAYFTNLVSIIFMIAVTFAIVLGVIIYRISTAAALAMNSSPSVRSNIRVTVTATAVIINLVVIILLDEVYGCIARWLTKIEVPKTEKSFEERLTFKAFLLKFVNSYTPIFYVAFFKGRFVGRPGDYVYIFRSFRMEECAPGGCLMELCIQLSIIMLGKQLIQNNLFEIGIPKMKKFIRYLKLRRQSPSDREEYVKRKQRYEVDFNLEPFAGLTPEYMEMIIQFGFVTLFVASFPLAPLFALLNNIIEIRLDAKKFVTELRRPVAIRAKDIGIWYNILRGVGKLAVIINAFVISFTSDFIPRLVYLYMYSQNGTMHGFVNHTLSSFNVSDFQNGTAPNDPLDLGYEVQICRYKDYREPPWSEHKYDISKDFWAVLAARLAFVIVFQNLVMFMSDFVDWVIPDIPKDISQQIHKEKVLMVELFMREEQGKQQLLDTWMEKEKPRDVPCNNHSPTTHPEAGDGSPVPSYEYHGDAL
# HTR2A ag: mouse HTR2A agonism via beta-arrestin recruitment. 360,000 tested, 0.66% active. activation, % at 7.6 µM. AID 624169. CHO-K1 mHTR2A beta-arrestin complementation, luminescence; percent of 30 µM serotonin response;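 active means activation above a run cutoff, the mean activation of all tested compounds plus 3 SD, cut at about 14% in these data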
# NOD2-RIPK2 inh: blocks binding of human NOD2 to RIPK2 | CHO BLA complementation NOD2-RIPK2, CCF4 ratio | O43353 | 360,000 tested, 0.38% active | inhibition, % at 4.98 µM; in the data active means inhibition above about 21%
# TMEM16A inh: blocks the mouse calcium-activated chloride channel TMEM16A | HEK293 TMEM16A/YFP iodide influx fluorescence, ionomycin | normalized B-score (activity score, 25-100; higher = stronger inhibition) at 10 µM | 310,000 tested, 1.2% active | AID 588511;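 active means ratio plate-corrected score three or more library SD toward inhibition, starting fluorescence score within five deviations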;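 further: score derived from kinetic fluorescence span divided by baseline fluorescence per well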
# TLR4 MyD88 comp: blocks binding of human TLR4 to MyD88 | O00206+Q99836 | HeLa CL3-4 TLR4/MyD88 BLA complementation, FRET ratio | inhibition, % at 8.4 µM | 200,000 tested, 0.18% active | AID 861; in the data active means inhibition above about 25%
# TMEM16A reconf: TMEM16A (mouse) chloride channel inhibition, re-confirmation; shares compounds with TMEM16A inh; HEK293 TMEM16A/YFP-H148Q, iodide quench fluorescence; ionomycin added to raise cell calcium; inhibition, % at 10 µM; 2,300 tested, 39% active;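 active means mean duplicate percent inhibition, scaled so buffer wells are 0 and the reference blocker 100, over three buffer SD above buffer mean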
# TMEM16A Ca cntr: calcium mobilization counter-screen hit for TMEM16A inhibitor series; shares compounds with TMEM16A inh; TMEM16A/YFP HEK293, Fluo4 calcium mobilization; calcium response (% of ionomycin), % at 10 µM; 2,300 tested, 2% active;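 active means duplicate-averaged calcium signal over 20% of the ionomycin maximum, relative to buffer baseline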;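 further: each well's signal is peak minus trough fluorescence divided by its pre-addition baseline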
# Parental YFP cnt: parental YFP-HEK293 iodide quench counter-screen activity. shares compounds with TMEM16A inh. ionomycin. YFP ratio F(max-min)/F0 at 10 µM. 2,300 tested, under 10 active. AID 652233;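 active means yellow fluorescent protein signal ratio exceeding the buffer control mean by over 5 SD of those controls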;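 further: ratio is mean of duplicate wells from kinetic YFP trace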
# ClC-1 inh: blocks the rat ClC-1 voltage-dependent chloride channel | shares compounds with TMEM16A inh | CHO ClC-1-YFP, iodide influx fluorescence quench; iodide control reads 0, buffer control 100 | ratio percent, % at 10 µM | 2,300 tested, under 10 active | AID 652236;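 active means duplicate-mean ratio percent above the mean of iodide-only control wells, which defines zero, plus 5 of their SD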;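 further: higher percent means stronger block of ClC-1 iodide influx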
# Numbers stand for hits; - = inactive; . = no result given.
SMILES,TLR9-MyD88 block,ANO1 activ,HTR2A ag,NOD2-RIPK2 inh,TMEM16A inh,TLR4 MyD88 comp,TMEM16A reconf,TMEM16A Ca cntr,Parental YFP cnt,ClC-1 inh
Cc1cccc(OC(=O)Cn2c(C(F)(F)F)nc3ccccc32)c1,-,-,-,-,-,-,.,.,.,.
CCN(CC)S(=O)(=O)c1ccc(Cl)c(NC(=O)COC(=O)c2ccc(O)cc2)c1,-,-,-,-,25,-,45%,-,-,-
CC(=O)c1cn(CC(=O)Nc2ccc(C)cc2C)c2ccccc12,-,-,-,-,25,-,19.5%,-,-,-
CC(=O)Oc1ccc(C#C/C=C2\c3ccccc3C(=O)N2c2ccccc2)cc1,-,-,-,-,.,.,.,.,.,.
COc1ccc(CN2C(=O)CS/C2=N/N=C/c2cccs2)cc1,-,-,-,-,-,.,.,.,.,.
S=C(NCc1ccc(Cl)cc1Cl)NC1CCCCC1,-,-,-,-,25,-,52.5%,-,-,-
O=C(CSc1nncs1)NC1CCCCCCC1,-,-,-,-,.,.,.,.,.,.
O=C(NC1CC2CCC(C1)N2C(=O)NC1CCCCC1)NC12CC3CC(CC(C3)C1)C2 (configuration not stated),-,-,-,-,-,-,.,.,.,.
Cc1cccc2nc(-c3cccnc3)c(Nc3ccccc3)n12,-,-,-,-,100,-,35%,-,-,-
Cc1cccc(OCCCSc2nc3ccccc3[nH]2)c1,-,-,-,-,100,-,17.0%,-,-,-
N#Cc1nc(Cc2cccc3ccccc23)oc1NCc1ccc(F)cc1,-,-,-,-,100,-,-,-,-,-
COc1ccc(NC2c3ccccc3C(=O)N2Cc2ccco2)cc1OC (configuration not stated),-,-,-,-,-,-,.,.,.,.
O=C(CCN1C(=O)C2C3CCC(C3)C2C1=O)OCC(=O)c1cccc([N+](=O)[O-])c1 (configuration not stated),-,-,-,-,-,-,.,.,.,.
CCOC(=O)c1cnc(-n2nc(C)cc2C)nc1NC1CCCC1,-,-,-,-,25,.,54.5%,-,-,-
COc1ccccc1N1CCN(c2nc(C)nc3c2oc2ccccc23)CC1,-,-,-,-,-,-,.,.,.,.
Cc1ccc(-c2cc(C(=O)N/N=C/c3ccc([N+](=O)[O-])o3)c3ccccc3n2)o1,-,-,-,-,-,.,.,.,.,.
Cc1oc2cc([N+](=O)[O-])c(O)c([N+](=O)[O-])c2c1C(=O)c1ccc(Cl)cc1,-,-,-,-,25,.,32.5%,-,-,-
N#Cc1ccc(-c2ccccc2)nc1SCC(=O)c1cccc(Cl)c1,-,-,-,-,-,-,.,.,.,.
COc1ccc(NS(=O)(=O)c2cc3c(cc2C)N(C)CCO3)cc1,-,-,-,-,-,.,.,.,.,.
CC/C(=N\OC(=O)c1ccc(OC(C)C)cc1)c1ccc(C)cc1,-,-,-,-,100,-,-,-,-,-
O=C(Nc1cccnc1)c1ccc(Cl)c(S(=O)(=O)N2CCc3ccccc32)c1,-,-,-,-,100,-,17.5%,-,-,-
CCOc1cc(-c2ccc(N)c(OCC)c2)ccc1N,-,-,-,-,-,-,-,-,-,-
N#Cc1cccc(C(=O)OCC(=O)c2ccc3c(c2)NC(=O)CO3)c1,-,-,-,-,-,.,.,.,.,.
COc1cccc(C(=O)NC(=S)Nc2ccc3c4c(cccc24)CC3)c1,-,-,-,-,-,-,-,-,-,-
CN(C)S(=O)(=O)c1ccc(Cl)c(NC(=O)COC(=O)c2ccc(O)cc2)c1,-,-,-,-,-,-,.,.,.,.
SMILES,TLR9-MyD88 block,ANO1 activ,HTR2A ag,NOD2-RIPK2 inh,TMEM16A inh,TLR4 MyD88 comp,TMEM16A reconf,TMEM16A Ca cntr,Parental YFP cnt,ClC-1 inh
CN1/C(=C\C(=O)c2ccco2)C(C)(C)c2ccccc21,-,-,-,-,-,-,26%,-,-,-
Cc1ccc(S(=O)(=O)c2nc(Nc3ccccc3)sc2Cl)cc1,-,-,-,-,.,-,.,.,.,.
CCOc1ccc(N)c(SSc2cc(OCC)ccc2N)c1,-,-,-,-,-,.,.,.,.,.
CCN1CCc2c(sc(N)c2C(N)=O)C1,-,-,-,-,-,-,27.0%,-,-,-
Cc1ccc(S(=O)(=O)Nc2ccc3nc(C)sc3c2)cc1,-,-,-,-,25,-,-,-,-,-
CC(C)(C)OC(=O)N1CCN(c2ccc(CNC(=O)c3ccc(Cl)cc3)cc2)CC1,-,-,-,-,100,-,22.5%,-,-,-
COc1ccc(OCCSc2nc(C)nc3ccccc23)cc1,-,-,-,-,25,-,58.5%,-,-,-
CCOC(=O)Cc1csc(NC(=O)c2csc(C)c2)n1,-,-,-,-,100,-,42%,-,-,-
O=C(CCCOc1ccccc1)NCCc1ccccc1,.,-,-,-,-,-,.,.,.,.
COc1ccc(N(CC(=O)NCCSCc2ccc(C)cc2)S(=O)(=O)c2ccccc2)cc1,-,-,-,-,25,.,-,-,-,-
O=C(c1cccs1)N1CCN(C(=O)C2CCCO2)CC1 (configuration not stated),-,-,-,-,100,-,-,-,-,-
COc1cccc(CCC(=O)N2CCC(n3nccc3NC(=O)C3CCOC3)CC2)c1 (configuration not stated),-,-,-,-,-,.,.,.,.,.
COc1cc(C(=O)NNC(=O)c2ccco2)cc(OC)c1OC,-,-,-,-,-,.,.,.,.,.
Cc1ccc(C(=O)COc2nc(C)cc(C)c2C#N)cc1,-,-,-,-,-,-,.,.,.,.
CC(Oc1ccc(Cl)cc1Cl)C(=O)NC1CCSC1=O (configuration not stated),-,-,-,-,-,-,.,.,.,.
CN(c1ccccc1)C(c1ccc(F)cc1)c1nnnn1C1CCCC1 (configuration not stated),-,-,-,-,-,-,-,-,-,-
C/C(=N\NC(=O)CSc1nc(C)[nH]c1[N+](=O)[O-])c1ccc(F)cc1,-,-,-,-,100,.,-,-,-,-
O=[N+]([O-])c1ccc(S(=O)(=O)N/N=C/c2cccs2)cc1,-,-,-,-,-,-,.,.,.,.
Cc1ccc(-c2noc(CCCC(=O)NC3CCCCC3)n2)cc1,-,-,-,-,25,.,-,-,-,-
O=C(OCc1ccccc1)N1CCN(C(c2ccnc3ccccc23)c2nnnn2-c2ccc3c(c2)OCCO3)CC1 (configuration not stated),.,.,-,-,.,.,.,.,.,.
CS(=O)(=O)c1ccc(Sc2nc3ccccc3[nH]2)c([N+](=O)[O-])c1,-,-,-,-,-,-,-,-,-,-

# Screening results from PubChem BioAssay.
